In publication PMC7862700, “An all-to-all approach to the identification of sequence-specific readers for epigenetic DNA modifications on cytosine”:

How the values were obtained:
Assay in all cases: DAPPL (digital affinity profiling via proximity ligation, sequencing); 10 mM Tris-HCl pH 7.5, 50 mM NaCl, 1 mM DTT, 4% glycerol, room temperature, 30 min; GST-TFs on glutathione beads, 16-mer random dsDNA library, 0.1% formaldehyde crosslink after washing; high values mean tight binding
FLI1 = target: T1, FLI1 (Homo sapiens, UniProt Q01543 1-452); settings: protein: recombinant; tags: N-terminal GST; dsDNA, one strand shown
T1 sequence: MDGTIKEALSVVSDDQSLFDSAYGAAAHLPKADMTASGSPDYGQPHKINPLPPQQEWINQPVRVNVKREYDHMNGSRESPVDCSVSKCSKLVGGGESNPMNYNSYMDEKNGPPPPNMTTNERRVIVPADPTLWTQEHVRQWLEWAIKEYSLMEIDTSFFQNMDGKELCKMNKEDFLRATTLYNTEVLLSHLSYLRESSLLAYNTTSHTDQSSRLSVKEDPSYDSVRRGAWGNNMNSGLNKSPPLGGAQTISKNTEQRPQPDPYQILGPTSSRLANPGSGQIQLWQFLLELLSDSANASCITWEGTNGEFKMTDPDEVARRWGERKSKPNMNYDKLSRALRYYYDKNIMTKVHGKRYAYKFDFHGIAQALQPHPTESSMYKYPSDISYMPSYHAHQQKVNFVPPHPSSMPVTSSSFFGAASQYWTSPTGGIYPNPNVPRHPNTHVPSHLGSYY
Summary of the method: (§1)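 A tag-only sample was pooled with DNA-barcoded human transcription factors that had been expressed in yeast as GST fusions and captured on glutathione beads. The pools were incubated for 30 min at room temperature with 200 nmole of a random double-stranded 16-mer DNA library in Tris/NaCl/DTT/glycerol buffer, then washed, crosslinked with 0.1% formaldehyde, proximity-ligated (BsaI/T4 ligase, 1 h, 37 °C), PCR-amplified and sequenced on an Illumina NextSeq500. Binding signal is each hexamer's read frequency for a factor divided by its frequency for the tag-only sample.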

ELK1 = target: T2, ELK1 (Homo sapiens, UniProt P19419 1-428); settings: protein: recombinant; tags: N-terminal GST; dsDNA, one strand shown
T2 sequence: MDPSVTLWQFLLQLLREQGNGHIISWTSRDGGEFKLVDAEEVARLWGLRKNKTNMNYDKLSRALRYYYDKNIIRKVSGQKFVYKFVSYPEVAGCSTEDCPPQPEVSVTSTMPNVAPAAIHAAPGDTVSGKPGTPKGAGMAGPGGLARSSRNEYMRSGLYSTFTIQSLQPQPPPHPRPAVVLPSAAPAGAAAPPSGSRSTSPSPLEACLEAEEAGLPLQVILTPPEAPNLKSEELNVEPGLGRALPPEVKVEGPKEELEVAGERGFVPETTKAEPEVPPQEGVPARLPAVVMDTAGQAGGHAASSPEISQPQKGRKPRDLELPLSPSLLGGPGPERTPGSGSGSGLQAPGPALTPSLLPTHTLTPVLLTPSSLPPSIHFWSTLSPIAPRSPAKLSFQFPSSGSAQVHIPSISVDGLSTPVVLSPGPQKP
Summary of the method: as §1

GABPA = target: T3, GABPA (Homo sapiens, UniProt Q06546 1-454); settings: protein: recombinant; tags: N-terminal GST; dsDNA, one strand shown
T3 sequence: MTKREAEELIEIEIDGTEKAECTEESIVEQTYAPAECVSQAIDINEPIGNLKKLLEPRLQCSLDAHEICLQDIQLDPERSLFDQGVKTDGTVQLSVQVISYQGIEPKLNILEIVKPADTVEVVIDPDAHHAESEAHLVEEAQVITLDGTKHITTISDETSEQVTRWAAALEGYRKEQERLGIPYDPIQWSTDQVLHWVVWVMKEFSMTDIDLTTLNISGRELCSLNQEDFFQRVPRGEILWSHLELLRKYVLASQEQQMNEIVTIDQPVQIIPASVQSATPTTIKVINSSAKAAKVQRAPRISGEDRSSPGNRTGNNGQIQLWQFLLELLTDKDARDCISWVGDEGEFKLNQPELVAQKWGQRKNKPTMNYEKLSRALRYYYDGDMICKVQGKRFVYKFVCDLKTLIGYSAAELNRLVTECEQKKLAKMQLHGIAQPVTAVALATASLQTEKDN
Summary of the method: as §1

ERG = target: T4, ERG (Homo sapiens, UniProt P11308 1-479); settings: protein: recombinant; tags: N-terminal GST; dsDNA, one strand shown
T4 sequence: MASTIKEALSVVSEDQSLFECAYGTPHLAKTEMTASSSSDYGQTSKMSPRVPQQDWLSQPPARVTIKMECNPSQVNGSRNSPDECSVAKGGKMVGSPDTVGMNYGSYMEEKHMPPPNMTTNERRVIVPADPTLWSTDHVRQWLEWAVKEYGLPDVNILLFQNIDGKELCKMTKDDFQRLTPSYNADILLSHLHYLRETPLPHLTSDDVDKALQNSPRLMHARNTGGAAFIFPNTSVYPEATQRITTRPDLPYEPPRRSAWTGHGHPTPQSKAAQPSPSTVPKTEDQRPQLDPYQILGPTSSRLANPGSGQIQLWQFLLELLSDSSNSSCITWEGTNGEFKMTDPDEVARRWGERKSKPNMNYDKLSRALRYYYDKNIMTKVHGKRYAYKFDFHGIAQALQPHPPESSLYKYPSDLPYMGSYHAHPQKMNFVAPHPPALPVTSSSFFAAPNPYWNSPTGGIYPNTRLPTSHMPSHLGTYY
Summary of the method: as §1

ELF1 = ELF1 (Homo sapiens, UniProt P32519 1-619); settings: protein: recombinant; tags: N-terminal GST; dsDNA, one strand shown
Sequence of ELF1 (P32519 whole entry): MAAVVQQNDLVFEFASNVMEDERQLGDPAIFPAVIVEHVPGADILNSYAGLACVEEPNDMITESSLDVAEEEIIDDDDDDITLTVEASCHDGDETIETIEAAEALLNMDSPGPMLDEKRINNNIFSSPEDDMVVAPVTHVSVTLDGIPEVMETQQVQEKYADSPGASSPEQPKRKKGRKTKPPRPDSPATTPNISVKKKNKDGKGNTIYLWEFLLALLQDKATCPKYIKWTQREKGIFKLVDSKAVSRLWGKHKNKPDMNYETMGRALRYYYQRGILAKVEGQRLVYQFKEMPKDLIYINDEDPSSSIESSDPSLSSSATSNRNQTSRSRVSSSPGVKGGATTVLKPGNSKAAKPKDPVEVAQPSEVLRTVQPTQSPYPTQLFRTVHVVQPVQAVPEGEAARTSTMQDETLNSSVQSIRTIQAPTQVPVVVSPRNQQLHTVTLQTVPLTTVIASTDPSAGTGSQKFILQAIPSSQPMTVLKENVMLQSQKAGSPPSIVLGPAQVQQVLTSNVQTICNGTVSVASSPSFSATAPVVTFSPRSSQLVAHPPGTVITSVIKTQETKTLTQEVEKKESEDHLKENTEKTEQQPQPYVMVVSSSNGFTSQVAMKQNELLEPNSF
Summary of the method: as §1

EHF = target: T5, EHF (Homo sapiens, UniProt Q9NZC4 1-300); settings: protein: recombinant; tags: N-terminal GST; dsDNA, one strand shown
T5 sequence: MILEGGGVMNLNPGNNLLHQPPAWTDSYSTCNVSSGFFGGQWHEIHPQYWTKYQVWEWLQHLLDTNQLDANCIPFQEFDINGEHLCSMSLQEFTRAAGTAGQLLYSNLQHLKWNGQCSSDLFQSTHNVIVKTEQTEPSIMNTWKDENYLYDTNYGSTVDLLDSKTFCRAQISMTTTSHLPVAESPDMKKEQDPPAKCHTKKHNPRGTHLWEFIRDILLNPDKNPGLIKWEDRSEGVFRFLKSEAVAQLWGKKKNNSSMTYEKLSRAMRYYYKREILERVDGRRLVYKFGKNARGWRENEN
Summary of the method: as §1

SPI1 = SPI1 (Homo sapiens, UniProt P17947 1-270); settings: protein: recombinant; tags: N-terminal GST; dsDNA, one strand shown
Summary of the method: as §1

SPIB = SPIB (Homo sapiens, UniProt Q01892 1-262); settings: protein: recombinant; tags: N-terminal GST; dsDNA, one strand shown
Sequence of SPIB (Q01892 whole entry): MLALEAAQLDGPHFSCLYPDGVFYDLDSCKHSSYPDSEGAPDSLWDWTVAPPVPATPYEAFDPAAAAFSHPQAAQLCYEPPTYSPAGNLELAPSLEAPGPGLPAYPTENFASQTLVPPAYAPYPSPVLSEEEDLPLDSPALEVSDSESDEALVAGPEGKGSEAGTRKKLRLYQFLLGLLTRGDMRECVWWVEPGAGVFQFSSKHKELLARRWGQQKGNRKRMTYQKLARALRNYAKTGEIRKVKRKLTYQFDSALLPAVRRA
Summary of the method: as §1

ELK3 = target: T6, ELK3 (Homo sapiens, UniProt P41970 1-407); settings: protein: recombinant; tags: N-terminal GST; dsDNA, one strand shown
T6 sequence: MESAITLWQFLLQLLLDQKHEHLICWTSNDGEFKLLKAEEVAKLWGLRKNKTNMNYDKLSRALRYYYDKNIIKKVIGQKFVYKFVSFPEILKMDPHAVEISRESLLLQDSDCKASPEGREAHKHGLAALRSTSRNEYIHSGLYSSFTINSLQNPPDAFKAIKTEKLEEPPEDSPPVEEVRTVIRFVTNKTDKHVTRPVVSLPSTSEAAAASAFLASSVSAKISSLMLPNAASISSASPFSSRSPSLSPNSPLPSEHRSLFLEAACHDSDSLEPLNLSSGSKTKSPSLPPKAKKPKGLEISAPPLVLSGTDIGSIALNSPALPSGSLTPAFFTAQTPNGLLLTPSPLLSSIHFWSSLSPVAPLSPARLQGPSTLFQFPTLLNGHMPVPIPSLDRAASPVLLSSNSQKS
Summary of the method: as §1

FEV = target: T7, FEV (Homo sapiens, UniProt Q99581 1-238); settings: protein: recombinant; tags: N-terminal GST; dsDNA, one strand shown
T7 sequence: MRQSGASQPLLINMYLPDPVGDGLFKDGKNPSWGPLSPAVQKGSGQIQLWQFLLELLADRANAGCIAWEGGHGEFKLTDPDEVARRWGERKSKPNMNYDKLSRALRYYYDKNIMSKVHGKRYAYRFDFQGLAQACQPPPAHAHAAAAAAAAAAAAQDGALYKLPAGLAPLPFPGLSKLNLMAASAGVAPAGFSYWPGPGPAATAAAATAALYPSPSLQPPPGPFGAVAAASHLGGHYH
Summary of the method: as §1

ETV5 = ETV5 (Homo sapiens, UniProt P41161 1-510); settings: protein: recombinant; tags: N-terminal GST; dsDNA, one strand shown
Sequence of ETV5 (P41161 whole entry): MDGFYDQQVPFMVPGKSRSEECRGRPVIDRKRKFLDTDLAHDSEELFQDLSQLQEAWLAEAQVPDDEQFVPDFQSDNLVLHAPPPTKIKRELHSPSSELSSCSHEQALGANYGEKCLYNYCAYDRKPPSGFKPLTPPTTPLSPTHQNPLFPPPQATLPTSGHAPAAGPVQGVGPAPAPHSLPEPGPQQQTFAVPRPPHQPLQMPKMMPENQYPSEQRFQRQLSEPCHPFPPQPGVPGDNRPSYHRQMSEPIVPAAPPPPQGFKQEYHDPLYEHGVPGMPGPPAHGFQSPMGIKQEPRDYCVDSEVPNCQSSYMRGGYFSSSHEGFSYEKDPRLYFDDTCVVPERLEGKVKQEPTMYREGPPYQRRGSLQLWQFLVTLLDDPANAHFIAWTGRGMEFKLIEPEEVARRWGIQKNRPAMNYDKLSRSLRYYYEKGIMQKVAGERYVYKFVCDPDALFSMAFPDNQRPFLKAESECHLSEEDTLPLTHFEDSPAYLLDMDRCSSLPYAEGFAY
Summary of the method: as §1

HSF1 = HSF1 (Homo sapiens, UniProt Q00613 1-529); settings: protein: recombinant; tags: N-terminal GST; chain copies: 3; dsDNA, one strand shown
Sequence of HSF1 (Q00613 whole entry): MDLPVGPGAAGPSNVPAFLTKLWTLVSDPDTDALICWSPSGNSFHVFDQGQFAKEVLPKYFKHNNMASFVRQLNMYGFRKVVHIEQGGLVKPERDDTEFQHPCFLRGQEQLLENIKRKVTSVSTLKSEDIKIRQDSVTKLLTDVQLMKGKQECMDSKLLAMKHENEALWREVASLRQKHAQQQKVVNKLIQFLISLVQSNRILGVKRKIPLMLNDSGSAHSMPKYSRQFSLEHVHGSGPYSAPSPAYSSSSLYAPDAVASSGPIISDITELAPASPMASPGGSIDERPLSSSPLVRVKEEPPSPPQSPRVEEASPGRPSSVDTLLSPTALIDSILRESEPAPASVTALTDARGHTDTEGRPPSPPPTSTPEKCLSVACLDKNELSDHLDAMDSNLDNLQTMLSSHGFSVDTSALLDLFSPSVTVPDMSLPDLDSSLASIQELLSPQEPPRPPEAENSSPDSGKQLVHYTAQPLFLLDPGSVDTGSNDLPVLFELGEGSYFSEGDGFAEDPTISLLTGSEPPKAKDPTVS
Summary of the method: as §1

SPIC = target: T8, SPIC (Homo sapiens, UniProt Q8N5J4 1-248); settings: protein: recombinant; tags: N-terminal GST; dsDNA, one strand shown
T8 sequence: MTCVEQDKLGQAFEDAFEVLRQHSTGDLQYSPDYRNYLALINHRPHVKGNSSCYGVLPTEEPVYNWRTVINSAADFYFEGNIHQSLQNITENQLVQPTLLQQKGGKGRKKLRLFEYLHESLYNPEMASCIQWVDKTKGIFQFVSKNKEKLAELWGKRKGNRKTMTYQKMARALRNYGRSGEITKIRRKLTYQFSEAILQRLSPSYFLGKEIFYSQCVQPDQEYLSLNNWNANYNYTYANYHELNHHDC
Summary of the method: as §1

ELF4 = ELF4 (Homo sapiens, UniProt Q99607 1-663); settings: protein: recombinant; tags: N-terminal GST; dsDNA, one strand shown
Sequence of ELF4 (Q99607 whole entry): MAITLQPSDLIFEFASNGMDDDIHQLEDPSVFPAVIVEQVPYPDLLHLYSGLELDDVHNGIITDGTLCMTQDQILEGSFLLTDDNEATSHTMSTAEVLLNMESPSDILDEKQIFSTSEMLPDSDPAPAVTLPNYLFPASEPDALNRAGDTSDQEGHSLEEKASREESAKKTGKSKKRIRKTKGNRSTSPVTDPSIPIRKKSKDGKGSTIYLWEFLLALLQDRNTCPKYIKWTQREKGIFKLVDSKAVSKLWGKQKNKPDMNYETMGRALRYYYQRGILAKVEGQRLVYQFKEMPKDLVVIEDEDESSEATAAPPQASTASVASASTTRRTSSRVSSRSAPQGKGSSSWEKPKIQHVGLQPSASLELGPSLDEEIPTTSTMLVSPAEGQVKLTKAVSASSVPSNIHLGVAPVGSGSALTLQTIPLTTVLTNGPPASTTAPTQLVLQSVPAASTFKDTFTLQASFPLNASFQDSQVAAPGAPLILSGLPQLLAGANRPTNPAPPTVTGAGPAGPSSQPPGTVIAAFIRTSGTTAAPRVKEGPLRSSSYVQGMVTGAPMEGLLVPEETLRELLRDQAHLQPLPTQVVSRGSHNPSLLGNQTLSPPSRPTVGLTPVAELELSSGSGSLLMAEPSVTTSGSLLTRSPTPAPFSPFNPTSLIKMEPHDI
Summary of the method: as §1

ELK4 = target: T9, ELK4 (Homo sapiens, UniProt P28324-2 1-405); settings: protein: recombinant; tags: N-terminal GST; dsDNA, one strand shown
T9 sequence: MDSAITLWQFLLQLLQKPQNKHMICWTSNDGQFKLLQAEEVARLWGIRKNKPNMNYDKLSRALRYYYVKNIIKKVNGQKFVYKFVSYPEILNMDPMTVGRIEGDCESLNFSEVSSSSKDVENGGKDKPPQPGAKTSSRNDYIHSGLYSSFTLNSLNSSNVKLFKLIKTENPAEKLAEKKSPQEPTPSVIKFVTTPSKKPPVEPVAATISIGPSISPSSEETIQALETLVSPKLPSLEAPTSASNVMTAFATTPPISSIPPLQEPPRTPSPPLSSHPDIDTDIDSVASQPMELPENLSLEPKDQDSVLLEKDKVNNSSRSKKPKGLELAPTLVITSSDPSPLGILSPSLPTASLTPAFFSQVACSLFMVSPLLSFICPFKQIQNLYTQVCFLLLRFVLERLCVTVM
Summary of the method: as §1

ETV2 = target: T10, ETV2 (Homo sapiens, UniProt O00321 1-342); settings: protein: recombinant; tags: N-terminal GST; dsDNA, one strand shown
T10 sequence: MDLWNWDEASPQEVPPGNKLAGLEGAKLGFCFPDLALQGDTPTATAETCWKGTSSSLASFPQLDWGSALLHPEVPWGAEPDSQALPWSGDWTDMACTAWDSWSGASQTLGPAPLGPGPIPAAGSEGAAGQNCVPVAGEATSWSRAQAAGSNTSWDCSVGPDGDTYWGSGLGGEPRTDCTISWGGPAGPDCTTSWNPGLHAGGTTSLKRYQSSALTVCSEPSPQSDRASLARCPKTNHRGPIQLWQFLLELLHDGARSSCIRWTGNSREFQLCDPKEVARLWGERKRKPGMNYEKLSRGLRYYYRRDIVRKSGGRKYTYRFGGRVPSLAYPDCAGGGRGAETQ
Summary of the method: as §1

ELF3 = target: T11, ELF3 (Homo sapiens, UniProt P78545 1-371); settings: protein: recombinant; tags: N-terminal GST; dsDNA, one strand shown
T11 sequence: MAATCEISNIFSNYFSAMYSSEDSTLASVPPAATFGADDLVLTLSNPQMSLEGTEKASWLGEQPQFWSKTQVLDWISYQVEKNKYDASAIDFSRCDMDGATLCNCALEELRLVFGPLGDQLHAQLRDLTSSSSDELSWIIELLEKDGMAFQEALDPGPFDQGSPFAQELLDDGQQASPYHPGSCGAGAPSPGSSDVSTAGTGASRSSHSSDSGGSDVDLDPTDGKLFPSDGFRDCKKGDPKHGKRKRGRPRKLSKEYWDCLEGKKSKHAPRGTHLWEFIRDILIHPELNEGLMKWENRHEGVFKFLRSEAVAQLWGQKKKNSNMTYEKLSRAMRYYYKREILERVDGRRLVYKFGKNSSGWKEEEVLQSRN
Summary of the method: as §1

CRX = CRX (Homo sapiens, UniProt O43186 1-299); settings: protein: recombinant; tags: N-terminal GST; dsDNA, one strand shown
Sequence of CRX (O43186 whole entry): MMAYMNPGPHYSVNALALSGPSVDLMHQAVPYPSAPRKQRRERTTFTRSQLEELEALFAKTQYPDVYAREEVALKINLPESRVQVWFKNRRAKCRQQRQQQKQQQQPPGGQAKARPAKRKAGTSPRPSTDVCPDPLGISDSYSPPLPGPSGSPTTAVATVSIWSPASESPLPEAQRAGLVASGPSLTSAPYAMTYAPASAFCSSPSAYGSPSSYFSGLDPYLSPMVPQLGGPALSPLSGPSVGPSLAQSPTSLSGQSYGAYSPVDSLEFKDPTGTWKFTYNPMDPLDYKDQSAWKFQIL
Summary of the method: as §1

ETV1 = ETV1 (Homo sapiens, UniProt P50549 1-477); settings: protein: recombinant; tags: N-terminal GST; dsDNA, one strand shown
Sequence of ETV1 (P50549 whole entry): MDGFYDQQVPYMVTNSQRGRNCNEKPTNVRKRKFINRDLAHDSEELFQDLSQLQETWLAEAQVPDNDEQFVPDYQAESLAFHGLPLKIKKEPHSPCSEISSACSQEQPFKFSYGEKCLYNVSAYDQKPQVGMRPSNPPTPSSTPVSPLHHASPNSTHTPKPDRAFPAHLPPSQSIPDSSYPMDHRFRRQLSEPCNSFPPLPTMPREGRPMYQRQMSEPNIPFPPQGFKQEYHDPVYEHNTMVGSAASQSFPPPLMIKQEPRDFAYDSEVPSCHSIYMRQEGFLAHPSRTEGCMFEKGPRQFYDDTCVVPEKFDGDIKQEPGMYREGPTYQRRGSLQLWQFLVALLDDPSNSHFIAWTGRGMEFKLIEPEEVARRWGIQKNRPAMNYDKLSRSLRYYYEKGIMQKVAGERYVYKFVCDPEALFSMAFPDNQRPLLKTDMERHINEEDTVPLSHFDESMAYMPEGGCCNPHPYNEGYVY
Summary of the method: as §1

## ATTAAA
FLI1
  binding signal: 1.14 fold enrichment (6-mer frequency, TF over GST control)
ELK1
  binding signal: 1.1 fold enrichment (6-mer frequency, TF over GST control)
GABPA
  binding signal: 1.16 fold enrichment (6-mer frequency, TF over GST control)
ERG
  binding signal: 1.09 fold enrichment (6-mer frequency, TF over GST control)
ELF1
  binding signal: 1.2 fold enrichment (6-mer frequency, TF over GST control)
EHF
  binding signal: 1.14 fold enrichment (6-mer frequency, TF over GST control)
SPI1
  binding signal: 1.13 fold enrichment (6-mer frequency, TF over GST control)
SPIB
  binding signal: 1.19 fold enrichment (6-mer frequency, TF over GST control)
ELK3
  binding signal: 1.16 fold enrichment (6-mer frequency, TF over GST control)
FEV
  binding signal: 1.1 fold enrichment (6-mer frequency, TF over GST control)
ETV5
  binding signal: 1.2 fold enrichment (6-mer frequency, TF over GST control)
HSF1
  binding signal: 1.97 fold enrichment (6-mer frequency, TF over GST control)
SPIC
  binding signal: 1.14 fold enrichment (6-mer frequency, TF over GST control)
ELF4
  binding signal: 1.16 fold enrichment (6-mer frequency, TF over GST control)
ELK4
  binding signal: 1.1 fold enrichment (6-mer frequency, TF over GST control)
ETV2
  binding signal: 1.16 fold enrichment (6-mer frequency, TF over GST control)
ELF3
  binding signal: 1.05 fold enrichment (6-mer frequency, TF over GST control)
CRX
  binding signal: 2.99 fold enrichment (6-mer frequency, TF over GST control)
ETV1
  binding signal: 1.18 fold enrichment (6-mer frequency, TF over GST control)
